Compound activity: PubChem, University of Pittsburgh Molecular Library Screening Center
HIV RNase H inh-1: HIV-1 RT RNase H inhibitors, primary screen, biochemical, fluorescence; inhibition, % at 10 µM; 65,000 compounds, 1.9% hits; Gag-Pol polyprotein (Human immunodeficiency virus type 1 group M subtype B (isolate …; AID 565, 2006; RT-RNase H RNA/DNA duplex cleavage; in the data active means inhibition above about 50%
HIV RNase H inh-2: HIV-1 RT RNase H inhibitors, retest, confirmation, biochemical | shares compounds with HIV RNase H inh-1 | inhibition, % at 10 µM | Recombinant RT RNase H, fluorescent RNA/DNA duplex cleavage | 1,000 compounds, 39% hits; in the data active means inhibition above about 48%; inconclusive means no clear call, values can overlap the other calls
* = called active by the depositor; u = inconclusive. Only a selection was taken, and hits are over-represented in it overall.

SMILES | HIV RNase H inh-1 | others
COc1cc(C#CC#CCN2CCCCC2)ccc1O | 2
Cc1ccc(-c2cc(C(=O)Nc3cc(C)ccc3C)[nH]n2)c(O)c1 | 20
C=CCNS(=O)(=O)c1ccc2nsnc2c1 | 20
CCOc1ccc2nc(NC(=O)c3ccc(S(=O)(=O)N4CCOCC4)cc3)sc2c1 | -3
COc1cc(-c2nnc(CSc3nnc4nc(C)cc(C)n34)o2)cc(OC)c1OC | -6
O=C(Nc1ccc(S(=O)(=O)Nc2nccs2)cc1)C1CCCCC1 | -12
Cc1cc2oc3c(c(=O)c2cc1C)C(c1cccc(Br)c1)N(Cc1ccco1)C3=O (configuration not stated) | 5
O=C(O)c1cccc(N2CCCC2=O)c1 | -13
CC(=O)C(Sc1nn(C)c(=S)s1)C(=O)Nc1ccccc1 (configuration not stated) | 27
CC(C)(C)c1ccc(O)c(N)c1 | 86* | HIV RNase H inh-2=u
c1cc(CSc2nnc(-c3ccc4c(c3)OCO4)o2)ccn1 | 8
Clc1ccc(-c2nn3c(-c4ccncc4)nnc3s2)c(Cl)c1 | 0
COCCn1c(CNc2ccc(F)cc2)nnc1SCC(=O)Nc1ccc(OC)cc1OC | -3
Cc1ccccc1NS(=O)(=O)c1cc(S(C)(=O)=O)ccc1Cl | 0
CCOC(=O)N1CCC(N2Cc3cccc(C(=O)NCc4ccc(OC)cc4)c3C2=O)CC1 | 73* | HIV RNase H inh-2=44
CCOC(=O)CSc1nnc(-c2nnc(SCC(=O)OCC)n2CC)n1CC | -11
CCOC(=O)c1cc2sc(C)cc2n1CC(=O)Nc1cccc(C)c1C | -4
Cc1ccc2c(CC(=O)NC3=NCCS3)coc2c1 | -80
Cc1cc(NS(=O)(=O)c2ccc(NC(=O)CCCC(=O)O)cc2)nc(C)n1 | 4
CCc1cccc(NC(=O)CN(c2ccc(OC)cc2)S(=O)(=O)c2c(C)n[nH]c2C)c1 | -6
O=c1c2nnn(Cc3ccccc3)c2ncn1-c1ccccc1 | 1
CC(C)COC(=O)Cn1cnc2ccc(Br)cc2c1=O | 5
CC(C)C(c1nnnn1Cc1ccccc1)N(CCCO)Cc1cc2cc3c(cc2[nH]c1=O)OCO3 (configuration not stated) | 89* | HIV RNase H inh-2=11
CCOC(=O)C1CCN(C(=O)CCNC(=O)c2cc(OC)c(OC)c(OC)c2)CC1 | 7
Cc1ccc(C)c(N2CCN(c3cc(C)nc4nnnn34)CC2)c1 | -20
SMILES | HIV RNase H inh-1 | others
Cc1nc2ccccc2n1CCC(=O)Nc1cccc(F)c1 | -10
CSc1ccc(NC(=O)NCCCN2CCN(c3ccccc3F)CC2)cc1 | 53* | HIV RNase H inh-2=31
Cc1cccn2c(=O)c3cc(C(N)=S)c(=N)n(CCCOC(C)C)c3nc12 | 69* | HIV RNase H inh-2=9
Cn1c(N)c(C(=O)NCc2ccccc2)sc1=S | -6
CC1CCc2cc(F)ccc2N1C(=O)c1ccc2c(c1)OCO2 (configuration not stated) | -4
Cn1c(=O)c2c(SCc3ccccc3)nc(-c3ccco3)nc2n(C)c1=O | 52* | HIV RNase H inh-2=13
Cc1nn(CC(=O)Nc2nnc(CC(=O)N3CCCC3)s2)c(=O)c2ccccc12 | -1
CCOCCn1c(SCc2c(F)cccc2Cl)nc2c1c(=O)[nH]c(=O)n2C | -9
CCOC(=O)C(NC(C)=O)(Nc1ccc(S(=O)(=O)Nc2cc(C)nc(C)n2)cc1)C(F)(F)F (configuration not stated) | -12
CCc1nnc(NC(=O)C(C)Sc2ccccc2)s1 (configuration not stated) | 3
Cc1cc(NC(=O)CSc2nc3ccccc3[nH]2)no1 | -3
CCOC(=O)CN(C(=O)CSc1nnc2c(n1)[nH]c1ccc(OC)cc12)c1ccc(F)cc1 | -6
O=C(Nc1ccc(N2CCCC2)c(Cl)c1)c1ccco1 | -1
Cc1cccc(C(=O)OCC(=O)Nc2ccc(N3CCCCC3)cc2)c1O | 88* | HIV RNase H inh-2=53*
C=C1[C@@H](C)C2[C@H](Cc3ccccc3)NC(=O)[C@]23OC(=O)CC[C@H](O)CCC[C@H](C)C/C=C/[C@H]3[C@@H]1O (some centres not stated) | 1
N#Cc1c(N)nc(SCC(=O)NC2CCCCC2)c(C#N)c1-c1ccc(Cl)cc1 | 82* | HIV RNase H inh-2=59*
N#CC1=C(N)SC(N)=C(C#N)C1c1cccc(Oc2ccccc2)c1 | 70* | HIV RNase H inh-2=39
COc1ccc(N2CCN(Cc3cc(=O)oc4cc(C)c(Cl)c(C)c34)CC2)cc1 | 72* | HIV RNase H inh-2=68*
Cc1ccc(/C=N/c2sc3c(c2C#N)CCCCC3)o1 | -5
O=C(CSc1nnc(Nc2ccccc2)s1)NCc1ccco1 | -5
CN(C)c1ccc(NC(=O)CCCc2ccccc2)cc1 | 12
CC1(C)CC(=O)C2=C(C1)OC(N)=C(C#N)C2CCc1ccccc1 (configuration not stated) | -3
O=C(Nc1ccc(N2CCN(C(=O)c3ccco3)CC2)cc1)c1ccc(F)cc1 | -4
CC(C)CCOCC(=O)Nc1cccc(C(=O)O)c1 | -11
COC(=O)Nc1sc2c(c1C(=O)NCc1ccco1)CCC2 | -15
SMILES | HIV RNase H inh-1 | others
CC(C)n1c(SCC(=O)N2CCCc3ccccc32)nc2c1c(=O)n(C)c(=O)n2C | -16
Cn1nnc2cc(C(=O)NCc3ccco3)ccc21 | -2
O=C(Nc1ccc(N2CCOCC2)cc1)c1ccc2nc(-c3ccco3)c(-c3ccco3)nc2c1 | 91* | HIV RNase H inh-2=63*
COc1ccccc1NCCC(=O)OCC(=O)Nc1ccc(Cl)cn1 | 8
Cc1ccc(-c2cc(C(=O)NCCCn3ccnc3)c3cc(Br)ccc3n2)o1 | 78* | HIV RNase H inh-2=22
CNC(=O)c1cc2cccc(OC)c2oc1=O | 13
O=C1NCCCC2c3c(cc(Br)c(O)c3Br)OC12N1CCOCC1 (configuration not stated) | 22
OCCOCCn1c2ccccc2c2ccccc21 | -13
CC1(C)Cc2c(sc3nc(SCC#N)n(C4CCCCC4)c(=O)c23)CO1 | 5
COCCOc1ccc(C(F)(F)F)cc1Nc1nc2ccccc2o1 | 56* | HIV RNase H inh-2=47
Cc1ccc(-n2c(SCC(=O)NCC3CCCO3)nnc2-c2ccoc2C)cc1 (configuration not stated) | 84* | HIV RNase H inh-2=34
COc1ccccc1N1C(=O)CC(Sc2ncccc2C(=O)O)C1=O (configuration not stated) | 14
O=C(Nc1ccc2c(c1)OCCO2)C1CCN(C(=O)c2ccc(F)cc2)CC1 | -1
Cc1c(C(=O)NCC(C)C)sc2nc(-c3ccc(F)cc3)cn12 | -3
CCOC(=O)N1CCN(C(=O)c2cnn3c(C(F)F)cc(-c4ccc(C)cc4)nc23)CC1 | -10
Cc1ccc2c(CC(=O)Nc3nc(C)cs3)coc2c1 | -2
CCN(CCCn1c(SCC#N)nc2ccccc2c1=O)c1ccccc1 | -2
